Screens from PubChem.
Many of the other results were omitted from the sample, so hits are more common in it than they were.
Methyltransferases – Primary Screen for Target Class Profiling of Small Molecule Inhibitors of Methyltransferases; hit rate 3.9% among 25,000; calls only at 40 µM; purified enzyme, MTase-Glo SAH luminescence; stronger effect = lower value; call rule not given here
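Each enzyme was assayed with SAM and its substrate. SAH formation detected by MTase-Glo luminescence; single-point 40 uM screen[…].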
MTase-Glo ctr – Counterscreen for Target Class Profiling of Small Molecule Inhibitors of Methyltransferases; shares compounds with Methyltransferases; MTase-Glo coupled enzymes, SAH conversion luminescence, no MTase; Potency, µM (series often up to 57.3 µM), for the others: at the top dose activity change, negative = inhibition, actives largely listed as inhibitors; hit rate 6% among 180; AID 1745851, 2022; active means well fitted inhibition curve with a large enough effect; further: potency means the concentration at half of the fitted maximal effect
An asterisk follows results filed as active; i = inactive; + = active, no number; [ ] = dose if it differs, or a comment. On the % scale 0 is the no-effect control and ±100 the full control effect.

SMILES	Methyltransferases	others
CCOc1ccccc1CNC(=O)C(C)n1ccc2cc(S(=O)(=O)N3CCCC3)ccc21 (stereo unspecified)	i
CCCc1cc(C(=O)N2CCc3c(nc(-c4cccnc4)[nH]c3=O)C2)n[nH]1	i
Cc1cccc(C(=O)Nc2ccc3c(c2)C(=O)N(C)C2=NCCN23)c1	i
CCOc1ccc(N2C(=O)c3cc(-c4ccccc4)nn3CC2(C)C(=O)NCCCOC)cc1 (stereo unspecified)	i
Cc1ccc(NC(=O)N2CCN(c3nnnn3-c3ccccc3)CC2)cc1	i
CCCn1c(=O)c2ccccc2n2c(SCc3c(F)cccc3Cl)nnc12	i
CCn1cc(CN2CCCC23CCN(c2cc(C)nc4ccccc24)CC3)c(C)n1	+	MTase-Glo ctr=0.4%
CC(C)NC(=O)c1ccccc1OCC1CCCN(Cc2cn(C)c3ccccc23)C1 (stereo unspecified)	+	MTase-Glo ctr=4.4%
CC(C)OCCCNC(=O)c1ccc2c(=O)nc3c(-c4cccc(F)c4)n[nH]n3c2c1	i
CCc1cc2c(cc3n2CC(C)(C(=O)NC2CCC(C)CC2)N(Cc2ccccc2OC)C3=O)s1 (stereo unspecified)	i
O=C1COc2ccc(N3CCOCC3)nc2CN1Cc1ccc(F)cc1	i
O=C1CC(C(=O)Nc2cccc(Cl)c2)n2ncnc2N1 (stereo unspecified)	i
O=C(Nc1ccccc1C(F)(F)F)N1CCCC(Cn2cnc3cccnc32)C1 (stereo unspecified)	i
CC(C)OCCCNC(=O)CCCc1nnc2n3nc(-c4ccccc4)nc3c3ccccc3n12	i
CN1CCN(c2ncnc3sc4c(c23)CCNC4)CC1	+	MTase-Glo ctr=15.2µM*
CCc1ccc(C(=O)NC(Cc2c[nH]c3ccccc23)C(=O)OCC(=O)c2ccccc2)cc1 (stereo unspecified)	i
Cc1ccc(C(N)=O)cc1-c1cc(NCc2cccnc2)nc2[nH]ccc12	i
Cc1ccc(NC(=O)N2CCc3c(c4ccccc4n3CC3CC3)C2)cc1	+	MTase-Glo ctr=5.1%
O=C1COc2ccc(-c3cccc(O)c3)nc2CN1Cc1ccc(C(F)(F)F)cc1	+	MTase-Glo ctr=1.9%[85.7 µM]
Cn1cccc1C(=O)N1CC[C@H](CO)[C@H](NC(=O)C2CC2)C1	i
Clc1ccccc1C1Nc2ccc(Br)cc2C2C=CCC21 (stereo unspecified)	i
CCc1cc2c(cc3n2CC(C)(C(=O)NC2CCCCC2)N(Cc2cccc(OC)c2)C3=O)s1 (stereo unspecified)	i
CC(NC(=O)CCc1nnc2n(CCc3ccccc3)c(=O)c3ccccc3n12)c1ccccc1 (stereo unspecified)	i
CN1CC2(CCN(C(=O)c3cccn3C)CC2)CC(c2ccccc2)C1=O (stereo unspecified)	i
COc1ccc(CN2CCCC(COc3ccccc3C(=O)NC3CC3)C2)c(OC)c1 (stereo unspecified)	+	MTase-Glo ctr=-5.3%
SMILES	Methyltransferases	others
COc1ccc(NC(=O)N2CCn3cccc3C2C)c(OC)c1 (stereo unspecified)	i
O=C(C1CCCN1C(=O)c1ccccc1Cl)N1CCC(c2nc3ccncc3[nH]2)CC1 (stereo unspecified)	i
COc1ccccc1CNC(=O)C1c2c(n(C)c3ccccc23)SCC(=O)N1c1ccc2c(c1)OCCO2 (stereo unspecified)	i
Cn1c(=O)n(C)c2cc(S(=O)(=O)N3CCN(c4ccc(Cl)cc4)CC3)ccc21	i
CC(=O)NC1CC2(CCN(Cc3ccc(O)cc3)CC2)c2ccccc21 (stereo unspecified)	+	MTase-Glo ctr=2.0%
O=C(C1CCCN1[S+](=O)([O-])c1cccc(C(F)(F)F)c1)N1CCC(c2nc3ccncc3[nH]2)C1 (stereo unspecified)	i
CC(=O)Nc1ccc(CN2CCC3(C2)C(=O)N(C)c2ccccc23)cc1 (stereo unspecified)	i
O=C(c1ccc2c(=O)nc3c(-c4cccc(F)c4)n[nH]n3c2c1)N1CCN(c2ccccc2)CC1	i
Cc1ccccc1NC(=O)CSc1nnc2n(CC(C)C)c(=O)c3ccc(C(=O)NCC(C)C)cc3n12	i
Cc1cccc(N2C(=O)c3cc4ccccc4n3CC2(C)C(=O)NCCC(C)C)c1C (stereo unspecified)	i
CC1(C(=O)NC2CCCCCCC2)Cn2c(cc3occc32)C(=O)N1Cc1cccs1 (stereo unspecified)	i
CCC(C)NC(=O)c1ccc2c(=O)n(C)c3nn(CC(=O)c4ccc(C)cc4C)c(=O)n3c2c1 (stereo unspecified)	i
Cc1cc(C)c(CNC(=O)c2cc(-c3cnn(C)c3C)cc3c2OCCN3C)c(=O)[nH]1	+	MTase-Glo ctr=-5.6%[85.7 µM]
